Assay results from PubChem BioAssay AID1159580 (chemical genetic matrix, 2015).
Where “and” joins values, the source holds several entries; their conditions need not be identical. Identical values can stand only once. About 2,000 (36%) of roughly 5,500 compounds were called active. About 18% were inconclusive and are not listed. Rule as the data show it: active = normalized growth mostly below about 0.91 (no sharp cut-off); inconclusive = no clear call, values can overlap the other calls; inactive = mostly above about 0.92. The list shows a part of the results.

Assay: chemical genetic growth profiling, strain panel (AID 1159580);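 also: tested at 20 µM; growth read once vehicle control cultures reached saturation at 30 °C; 1 = growth at the plate median or of vehicle wells; lower values mean less growth of the strain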
Conditions: S. cerevisiae deletion strains, growth OD

Measured: normalized growth

COc1ccc(OC)c(C(O)CNC(=O)CN)c1 (stereo not given)
inactive: locus YAL021C, strain ccr4, stronger effect = lower value 0.984 | locus YAL026C, strain drs2, stronger effect = lower value 1 | locus YAL030W, strain snc1, stronger effect = lower value 1.01 | locus YBL061C, strain skt5, stronger effect = lower value 1.01 | locus YBR009C, strain hhf1, stronger effect = lower value 1 | locus YBR021W, strain FUR4, stronger effect = lower value 1.02 | locus YBR023C, strain chs3, stronger effect = lower value 1 | locus YBR171W, strain sec66, stronger effect = lower value 1.02 | locus YBR229C, strain ROT2, stronger effect = lower value 0.961 | locus YBR231C, strain swc5, stronger effect = lower value 1 | locus YBR279W, strain paf1, stronger effect = lower value 1.01 | locus YCL011C, strain gbp2, stronger effect = lower value 1.01 | locus YCL016C, strain dcc1, stronger effect = lower value 1.01 | locus YCL029C, strain bik1, stronger effect = lower value 0.987 | locus YCL061C, strain MRC1, stronger effect = lower value 1.01 | locus YCL069W, strain vba3, stronger effect = lower value 1.01 | locus YCR088W, strain abp1, stronger effect = lower value 0.996 | locus YDL005C, strain med2, stronger effect = lower value 1 | locus YDL035C, strain GPR1, stronger effect = lower value 0.986 | locus YDL040C, strain nat1, stronger effect = lower value 0.997 | locus YDL074C, strain BRE1, stronger effect = lower value 0.962 | locus YDL101C, strain DUN1, stronger effect = lower value 0.987 | locus YDL134C, strain PPH21, stronger effect = lower value 1 | locus YDL185W, strain tfp1, stronger effect = lower value 0.979 | locus YDL192W, strain arf1, stronger effect = lower value 0.964 | locus YDR001C, strain nth1, stronger effect = lower value 0.997 | locus YDR069C, strain doa4, stronger effect = lower value 1 | locus YDR101C, strain arx1, stronger effect = lower value 0.98 | locus YDR137W, strain rgp1, stronger effect = lower value 1.01 | locus YDR150W, strain NUM1, stronger effect = lower value 0.993 | locus YDR159W, strain sac3, stronger effect = lower value 0.989 | locus YDR162C, strain NBP2, stronger effect = lower value 0.983 | locus YDR195W, strain ref2 0.977 | locus YDR297W, strain sur2, stronger effect = lower value 1 | locus YDR318W, strain mcm21, stronger effect = lower value 0.982 | locus YDR334W, strain swr1, stronger effect = lower value 1.01 | locus YDR335W, strain msn5, stronger effect = lower value 1 | locus YDR388W, stronger effect = lower value 0.983 | locus YDR392W, strain spt3, stronger effect = lower value 1.02 | locus YDR502C, strain sam2, stronger effect = lower value 0.981 | locus YEL003W, strain gim4, stronger effect = lower value 0.998 | locus YEL037C, strain rad23, stronger effect = lower value 1 | locus YEL061C, strain CIN8 (second series), stronger effect = lower value 1.01 | locus YEL061C, strain CIN8, stronger effect = lower value 0.979 | locus YER015W, strain faa2, stronger effect = lower value 1.02 | locus YER016W, strain bim1, stronger effect = lower value 1 | locus YER110C, stronger effect = lower value 0.973 | locus YER111C, strain swi4, stronger effect = lower value 1.01 | locus YER155C, strain BEM2 (second series), stronger effect = lower value 1.01 | locus YER155C, strain BEM2, stronger effect = lower value 1 | locus YER167W, strain BCK2, stronger effect = lower value 1.01 | locus YFR010W, strain ubp6, stronger effect = lower value 1.01 | locus YGL078C, strain dbp3, stronger effect = lower value 0.974 | locus YGL086W, strain mad1, stronger effect = lower value 0.979 | locus YGL167C, strain pmr1, stronger effect = lower value 0.995 | locus YGL173C, strain kem1, stronger effect = lower value 0.995 | locus YGL227W, strain vid30, stronger effect = lower value 1 | locus YGL240W, strain doc1, stronger effect = lower value 1.02 | locus YGL248W, strain PDE1, stronger effect = lower value 0.967 | locus YGL253W, strain hxk2, stronger effect = lower value 1.02 | locus YGR135W, strain pre9, stronger effect = lower value 0.999 | locus YGR229C, strain SMI1, stronger effect = lower value 0.99 | locus YGR252W, strain gcn5, stronger effect = lower value 0.956 | locus YHR013C, strain ard1, stronger effect = lower value 1.01 | locus YHR027C, strain rpn1, stronger effect = lower value 0.999 | locus YHR030C, strain SLT2, stronger effect = lower value 1 | locus YHR079C, strain IRE1 (second series), stronger effect = lower value 0.991 | locus YHR079C, strain IRE1, stronger effect = lower value 1.01 | locus YHR094C, strain hxt1, stronger effect = lower value 0.978 | locus YHR129C, strain ARP1, stronger effect = lower value 0.996 | locus YHR142W, strain chs7, stronger effect = lower value 0.997 | locus YIL066C, strain RNR3, stronger effect = lower value 0.969 | locus YIL073C, strain SPO22, stronger effect = lower value 0.985 | locus YIL125W, strain kgd1, stronger effect = lower value 0.975 | locus YIR030C, strain dcg1, stronger effect = lower value 0.986 | locus YJL092W, strain hpr5, stronger effect = lower value 1.01 | locus YJL095W, strain BCK1 (second series), stronger effect = lower value 1 | locus YJL095W, strain BCK1, stronger effect = lower value 0.975 and 1.03 | locus YJL115W, strain asf1, stronger effect = lower value 1 | locus YJL129C, strain trk1, stronger effect = lower value 0.999 | locus YJL134W, strain LCB3, stronger effect = lower value 0.991 | locus YJL154C, strain vps35, stronger effect = lower value 0.992 | locus YJL164C, strain tpk1, stronger effect = lower value 1 | locus YJL166W, strain qcr8, stronger effect = lower value 1 | locus YJL168C, strain set2, stronger effect = lower value 0.976 | locus YJL187C, strain SWE1 (second series), stronger effect = lower value 0.958 | locus YJL187C, strain SWE1, stronger effect = lower value 1 | locus YJR043C, strain POL32, stronger effect = lower value 0.944 | locus YJR066W, strain TOR1, stronger effect = lower value 1 | locus YJR075W, strain HOC1, stronger effect = lower value 0.993
